In the library only some 10% were active in any assay of this set; here they are far more common.
HEK cytotox = cytotoxic compounds in HEK 293 cells; HEK 293 viability, ATP luminescence (CellTiter-Glo), 48-72 h; Potency, µM (titrated, usually from 115 µM), for inactives: at the highest dose activity change, negative = cytotoxicity, actives largely listed as inhibitors; 6.6% of 94,000 active; AID 1345083; further: nearly all actives have a fitted effect of over 60% in size
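HEK 293 cells seeded at 250 cells/well were exposed to compound for 48 or 72 hr at 37 degree Celsius. Viability taken as ATP content by CellTiter-Glo luminescence.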
Luciferase inh = Photinus pyralis luciferase inhibition. P08659. purified P. pyralis luciferase, luminescence, biochemical. Potency, µM (top dose mostly 115 µM), actives largely listed as inhibitors. 2.5% of 76,000 active; further: nearly all actives have a fitted effect of over 65% in size
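Purified P. pyralis luciferase (10nM final) in 50mM Tris acetate pH 7.5, 10mM Mg acetate, 0.01% Tween-20, 0.05% BSA with 10uM D-luciferin and 10uM ATP. Compounds titrated qHTS. Luminescence imaged on CCD.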
GPT2 inh = inhibitors of human GPT2 alanine aminotransferase. Recombinant GPT2, coupled pyruvate oxidase/HRP Amplex Red fluorescence. Q8TD30. 0.25% of 100,000 active. Potency, µM (highest dose often 57.7 µM), without a hit: at the highest dose activity change, negative = inhibition, most hits filed as inhibitors; further: nearly all actives have a fitted effect of over 60% in size
Target sequence (Q8TD30 whole entry, looked up): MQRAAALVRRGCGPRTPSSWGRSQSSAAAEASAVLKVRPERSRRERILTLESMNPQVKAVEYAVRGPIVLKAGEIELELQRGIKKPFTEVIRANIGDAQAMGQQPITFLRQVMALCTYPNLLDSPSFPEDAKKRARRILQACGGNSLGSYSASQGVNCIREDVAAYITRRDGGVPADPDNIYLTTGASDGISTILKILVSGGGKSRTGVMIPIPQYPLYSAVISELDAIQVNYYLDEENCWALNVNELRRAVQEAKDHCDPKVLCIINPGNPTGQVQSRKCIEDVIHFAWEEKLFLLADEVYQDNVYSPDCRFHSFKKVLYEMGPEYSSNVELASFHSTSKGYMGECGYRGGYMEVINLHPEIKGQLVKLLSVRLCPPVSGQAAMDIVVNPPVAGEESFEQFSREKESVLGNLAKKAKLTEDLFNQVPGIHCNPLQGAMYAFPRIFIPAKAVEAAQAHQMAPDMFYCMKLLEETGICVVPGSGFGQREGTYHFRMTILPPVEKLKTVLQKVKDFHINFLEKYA
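Recombinant GPT2 (10ng/uL) with 250uM a-KG and 2mM L-alanine, 30 min at room temperature, in HEPES pH 7.5 buffer. Pyruvate detected by pyruvate oxidase/HRP/Amplex Red fluorescence after 30 min in the dark; AOA (50uM) as positive control.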
NIH3T3 tox = cytotoxic compounds in NIH 3T3 cells; NIH 3T3 viability, CellTiter-Glo ATP luminescence, 48-72 h; Potency, µM (series often up to 96.7 µM), for the others: at the top dose activity change, negative = cytotoxicity, actives largely listed as inhibitors; 4.3% of 94,000 active; further: nearly all actives have a fitted effect of over 55% in size
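Cytotoxicity is measured as loss of cellular ATP: NIH 3T3 cells (400/well) are exposed to compound for 48 or 72 hr at 37 °C, then CellTiter-Glo luminescence is imaged after 10 min at room temperature.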
hNpr1 antagonist = human Npr1 receptor antagonism | Potency, µM (titrated, usually from 46.3 µM), without a hit: at the top dose activity change, negative = inhibition, hits mostly inhibitors | HEK293 hNpr1 GloSensor cGMP, ANP-stimulated luminescence | P16066 | 1.6% of 76,000 active; calls by dose curve; further: nearly all actives have a fitted effect of over 60% in size
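HEK293 cells stably expressing human Npr1 and cGMP GloSensor pGS-40F, loaded 2 h with 2% GloSensor reagent, given compound 30 min at room temperature. Luminescence read before and 20 min after 0.1 nM hNppA.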
* hit, by the source's call; i = inactive; ? = inconclusive; . = no result given; ! = a repeat was not active; [ ] = dose if it differs, or a comment. Unless noted, the call rests on the fitted dose curve; in most records, active means well fitted curve in the direction sought with a large enough effect; inconclusive means small, poorly fitted or top-dose-only effect, or another doubt; inactive means no such curve, though single readings can be large; an effect the other way counts as inactive or inconclusive. On the % scale 0 is the no-effect control and ±100 the full control effect; potency means the concentration at half of the fitted maximal effect.

SMILES	HEK cytotox	Luciferase inh	GPT2 inh	NIH3T3 tox	hNpr1 antagonist
CC(C)C(=O)N1CCC(Oc2ccc3c(cnn3CCC(=O)O)c2)CC1	-12.2%[172 µM]	i	3.6%[88.5 µM]	?	-0.4%[70.6 µM]
COCCNC(=O)c1cc(C2CC2)nc2c1c(C1CCCN1)nn2-c1ccccc1 (centres undefined)	79.4µM*	.	-2.0%	?	.
Cc1ccccc1OCc1nc(C2CN(C(=O)c3cc(F)ccc3F)C2)no1	?	i	i	-29.4%	-2.4%
COc1ccc(-c2cc(C[C@H]3CNCC[C@H]3CC(=O)N3CCN(c4ccccc4OC)CC3)no2)cc1	?	i	-26.6%	14.1µM*	-20.0%
Cc1ccccc1C(=O)N1CCC2(CC1)C(=O)N(c1cccc(F)c1)C2c1ccccc1 (centres undefined)	25.1µM*	.	?	35.5µM*	.
Cc1noc(C)c1Cn1cc2c3c(cccc31)[C@H](CC(C)C)N[C@H](C(=O)NC1CCC1)C2	39.8µM*	i	2.4%[88.5 µM]	?	0.1%[70.6 µM]
CN(CCn1ccnc1)c1ccc(-c2nc(-c3cccc(Cl)c3)no2)cn1	35.5µM*	3.16µM*	i	?	?
CN(Cc1ccccc1)C(=O)c1ccc2c(c1)NC(C)(COc1ccccc1)CO2 (centres undefined)	70.8µM*	i	?	50.1µM*	-10.2%[70.6 µM]
CC(=O)N1CCN(C(=O)[C@@H]2Cc3cn(Cc4cc(C)on4)c4cccc(c34)[C@H](CC(C)C)N2)CC1	i	i	-2.1%	-7.4%	6.5%
CC(C)c1ccc(-c2nc(C3CC(=O)N(c4ccc(F)cc4)C3)no2)cc1 (centres undefined)	35.5µM*	i	i	-20.2%	?
O=c1cc(-c2ccncc2)oc2c(-c3cccc4[nH]ccc34)nccc12	25.1µM*	i	1.0%[88.5 µM]	?	-2.4%[70.6 µM]
Cc1ccc(CN2CCC3(CCCO3)CCC2=O)c2ccccc12 (centres undefined)	?	i	-4.2%	-19.9%	0.1%
O=C(NCCc1noc(-c2ccccc2)n1)c1ccccc1	?	i	-15.2%	-27.0%	-15.1%
Cc1nn(-c2ccc(F)cc2)c(Oc2ccccc2)c1CCC(=O)NCC1CC1	?	i	?	?	?
Cc1cnc(C2CCN(C(=O)NCC(C)C)C2)n1C(C)C (centres undefined)	4.7%	i	i	4.1%	6.0%
Cc1cc(=O)n(CC(=O)Nc2ccccc2C)c(-c2ccc(Cl)cc2)n1	?	i	-17.4%	35.5µM*	-3.2%
Cn1cc(-c2cc(-c3ccncc3)c3cncn3c2)cn1	?	i	?	39.8µM*	-3.5%[70.6 µM]
COc1ccc(N2CC(C(=O)NCc3cccc(Cl)c3)NC2=O)cc1 (centres undefined)	-6.1%	i	-10.0%	-20.6%	0.0%
COCC(=O)N[C@H]1CC[C@]2(C)CC[C@@H]3[C@H](OC(=O)[C@H]3C)[C@H]2[C@@H]1C	-2.7%[172 µM]	i	i	-8.5%[174 µM]	-1.7%[70.6 µM]
CNC(=O)c1cc(-c2cccc(NC(C)=O)c2)cc2c1OCCN2Cc1cccnc1	-10.4%[172 µM]	i	-3.1%[88.5 µM]	44.7µM*	-3.4%[70.6 µM]
CN(Cc1nc2ccc(F)cc2[nH]1)c1cc(C2CC(O)C2)ncn1 (centres undefined)	-2.9%	i	-10.8%	-28.4%	6.7%
Cn1ncc2c(C(=O)N3CCN(c4ncccn4)CC3)cc(-c3ccc(Cl)nc3)nc21	?	.	?	35.5µM*!	.
CN(C)CCNC(=O)c1ccc2c(c1)C1(CCN(CC3CC3)C1)CN2Cc1ccccc1 (centres undefined)	44.7µM*	i	-9.6%[88.5 µM]	31.6µM*	-9.0%[70.6 µM]
Cc1ccc(C(=O)N2CC(Oc3ccc4c(c3)OCO4)C2)cc1	?	.	?	-22.3%	.
CNc1ccc(-c2noc([C@@H]3CCCN3Cc3ccccn3)n2)cn1	-24.4%[172 µM]	?	i	?	-1.2%[70.6 µM]
SMILES	HEK cytotox	Luciferase inh	GPT2 inh	NIH3T3 tox	hNpr1 antagonist
CNC(=O)[C@@H]1CN(C(=O)Cc2c(C)noc2C)C[C@H]1COC	-7.0%	i	-6.6%	-12.9%	-3.1%
COCCC(=O)N1C[C@@H](COc2cccnc2)[C@H](c2ccncc2)C1	-4.4%	i	i	-6.7%	-2.7%
CC(C)c1ccc(CN2CC(CN[S+](=O)([O-])c3ccccc3)C3(C2)CN(c2ccccc2)C3)cc1 (centres undefined)	?	i	2.1%	39.8µM*	-4.2%
O=C1c2c(nc(COc3ccc4c(c3)OCO4)n2Cc2ccccc2)NCCN1Cc1cccc(Cl)c1	31.6µM*	i	-1.2%	22.4µM*	?
N#Cc1cccc(CN2CCC3(CC2)CC(Cc2nc(C4CC4)no2)CCO3)c1 (centres undefined)	44.7µM*	i	-2.0%	?	-30.4%
Nc1cc(C(F)(F)F)ccc1S	.	.	28.2µM*	.	.
Fc1ccccc1-c1cc2c(cn1)CN(Cc1ccncc1)CCN2	?	70.8µM*	-6.1%[88.5 µM]	?	?
Cc1ccc(CN2CCCCCCNC(=O)CC2c2ccccc2)o1 (centres undefined)	?	i	2.9%	?	-1.4%
Cc1ccc(-c2noc([C@@H]3Cc4nc[nH]c4CN3Cc3cccs3)n2)cc1	79.4µM*	28.2µM*	-5.3%[88.5 µM]	79.4µM*	-17.7%[70.6 µM]
Cc1nc([C@@H]2CN(C(=O)c3ccc4ncccc4c3)C[C@H]2C(N)=O)n[nH]1	-2.1%	i	i	1.4%	5.0%
CSCCNC(=O)C1CCCN(c2nccc(Nc3ccccc3F)n2)C1 (centres undefined)	?	.	-9.7%	25.1µM*	.
COCc1nc2nccc(-c3ccc4c(c3)OCCCO4)n2n1	-2.8%	i	-8.3%	-0.1%	-7.4%
O=C(O)[C@H](Cn1ccc(=O)[nH]c1=O)NCc1ncc[nH]1	-17.1%[230 µM]	i	-16.2%[88.5 µM]	-13.6%[174 µM]	1.1%[70.6 µM]
Cc1cccc(C(=O)N2CC(Oc3ccc(-c4nc(-c5ccccc5)no4)cc3)C2)c1	?	i	i	-27.8%	-5.5%
CC(=O)NC1(C)CCN(Cc2ccc(-c3cccc(C(F)(F)F)c3)cc2)C1 (centres undefined)	50.1µM*	63.1µM*	i	44.7µM*	-15.1%[70.6 µM]
Cc1ncc(CN2CCC(C(=O)Nc3cccc(-c4cc5ccccc5[nH]4)c3)CC2)cn1	20µM*	i	i	?	-1.4%
Fc1ccc(CCNc2nccc(-c3cccnc3)n2)cc1	?	?	2.8%[11.5 µM]	?	3.1%
OCCC1CN(Cc2cccn2-c2nccs2)CCN1Cc1ccc(F)c(F)c1 (centres undefined)	?	i	?	-24.4%	-5.6%

Source: PubChem BioAssay
